Only a selection was taken, and hits are over-represented in it overall.
mHTT-CaM PPI inh – mutant huntingtin-calmodulin interaction inhibitors – biochemical, AlphaScreen, primary screen; P42858; AlphaScreen His-mHTT/GST-CaM binding, luminescence; inhibition, % at 15 µM; 190,000 compounds, 3.6% hits; AID 1671202, 2021;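 also: 0% = both proteins with DMSO and 100% = one protein alone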
Target sequence (P42858 whole entry, looked up, stated change not applied): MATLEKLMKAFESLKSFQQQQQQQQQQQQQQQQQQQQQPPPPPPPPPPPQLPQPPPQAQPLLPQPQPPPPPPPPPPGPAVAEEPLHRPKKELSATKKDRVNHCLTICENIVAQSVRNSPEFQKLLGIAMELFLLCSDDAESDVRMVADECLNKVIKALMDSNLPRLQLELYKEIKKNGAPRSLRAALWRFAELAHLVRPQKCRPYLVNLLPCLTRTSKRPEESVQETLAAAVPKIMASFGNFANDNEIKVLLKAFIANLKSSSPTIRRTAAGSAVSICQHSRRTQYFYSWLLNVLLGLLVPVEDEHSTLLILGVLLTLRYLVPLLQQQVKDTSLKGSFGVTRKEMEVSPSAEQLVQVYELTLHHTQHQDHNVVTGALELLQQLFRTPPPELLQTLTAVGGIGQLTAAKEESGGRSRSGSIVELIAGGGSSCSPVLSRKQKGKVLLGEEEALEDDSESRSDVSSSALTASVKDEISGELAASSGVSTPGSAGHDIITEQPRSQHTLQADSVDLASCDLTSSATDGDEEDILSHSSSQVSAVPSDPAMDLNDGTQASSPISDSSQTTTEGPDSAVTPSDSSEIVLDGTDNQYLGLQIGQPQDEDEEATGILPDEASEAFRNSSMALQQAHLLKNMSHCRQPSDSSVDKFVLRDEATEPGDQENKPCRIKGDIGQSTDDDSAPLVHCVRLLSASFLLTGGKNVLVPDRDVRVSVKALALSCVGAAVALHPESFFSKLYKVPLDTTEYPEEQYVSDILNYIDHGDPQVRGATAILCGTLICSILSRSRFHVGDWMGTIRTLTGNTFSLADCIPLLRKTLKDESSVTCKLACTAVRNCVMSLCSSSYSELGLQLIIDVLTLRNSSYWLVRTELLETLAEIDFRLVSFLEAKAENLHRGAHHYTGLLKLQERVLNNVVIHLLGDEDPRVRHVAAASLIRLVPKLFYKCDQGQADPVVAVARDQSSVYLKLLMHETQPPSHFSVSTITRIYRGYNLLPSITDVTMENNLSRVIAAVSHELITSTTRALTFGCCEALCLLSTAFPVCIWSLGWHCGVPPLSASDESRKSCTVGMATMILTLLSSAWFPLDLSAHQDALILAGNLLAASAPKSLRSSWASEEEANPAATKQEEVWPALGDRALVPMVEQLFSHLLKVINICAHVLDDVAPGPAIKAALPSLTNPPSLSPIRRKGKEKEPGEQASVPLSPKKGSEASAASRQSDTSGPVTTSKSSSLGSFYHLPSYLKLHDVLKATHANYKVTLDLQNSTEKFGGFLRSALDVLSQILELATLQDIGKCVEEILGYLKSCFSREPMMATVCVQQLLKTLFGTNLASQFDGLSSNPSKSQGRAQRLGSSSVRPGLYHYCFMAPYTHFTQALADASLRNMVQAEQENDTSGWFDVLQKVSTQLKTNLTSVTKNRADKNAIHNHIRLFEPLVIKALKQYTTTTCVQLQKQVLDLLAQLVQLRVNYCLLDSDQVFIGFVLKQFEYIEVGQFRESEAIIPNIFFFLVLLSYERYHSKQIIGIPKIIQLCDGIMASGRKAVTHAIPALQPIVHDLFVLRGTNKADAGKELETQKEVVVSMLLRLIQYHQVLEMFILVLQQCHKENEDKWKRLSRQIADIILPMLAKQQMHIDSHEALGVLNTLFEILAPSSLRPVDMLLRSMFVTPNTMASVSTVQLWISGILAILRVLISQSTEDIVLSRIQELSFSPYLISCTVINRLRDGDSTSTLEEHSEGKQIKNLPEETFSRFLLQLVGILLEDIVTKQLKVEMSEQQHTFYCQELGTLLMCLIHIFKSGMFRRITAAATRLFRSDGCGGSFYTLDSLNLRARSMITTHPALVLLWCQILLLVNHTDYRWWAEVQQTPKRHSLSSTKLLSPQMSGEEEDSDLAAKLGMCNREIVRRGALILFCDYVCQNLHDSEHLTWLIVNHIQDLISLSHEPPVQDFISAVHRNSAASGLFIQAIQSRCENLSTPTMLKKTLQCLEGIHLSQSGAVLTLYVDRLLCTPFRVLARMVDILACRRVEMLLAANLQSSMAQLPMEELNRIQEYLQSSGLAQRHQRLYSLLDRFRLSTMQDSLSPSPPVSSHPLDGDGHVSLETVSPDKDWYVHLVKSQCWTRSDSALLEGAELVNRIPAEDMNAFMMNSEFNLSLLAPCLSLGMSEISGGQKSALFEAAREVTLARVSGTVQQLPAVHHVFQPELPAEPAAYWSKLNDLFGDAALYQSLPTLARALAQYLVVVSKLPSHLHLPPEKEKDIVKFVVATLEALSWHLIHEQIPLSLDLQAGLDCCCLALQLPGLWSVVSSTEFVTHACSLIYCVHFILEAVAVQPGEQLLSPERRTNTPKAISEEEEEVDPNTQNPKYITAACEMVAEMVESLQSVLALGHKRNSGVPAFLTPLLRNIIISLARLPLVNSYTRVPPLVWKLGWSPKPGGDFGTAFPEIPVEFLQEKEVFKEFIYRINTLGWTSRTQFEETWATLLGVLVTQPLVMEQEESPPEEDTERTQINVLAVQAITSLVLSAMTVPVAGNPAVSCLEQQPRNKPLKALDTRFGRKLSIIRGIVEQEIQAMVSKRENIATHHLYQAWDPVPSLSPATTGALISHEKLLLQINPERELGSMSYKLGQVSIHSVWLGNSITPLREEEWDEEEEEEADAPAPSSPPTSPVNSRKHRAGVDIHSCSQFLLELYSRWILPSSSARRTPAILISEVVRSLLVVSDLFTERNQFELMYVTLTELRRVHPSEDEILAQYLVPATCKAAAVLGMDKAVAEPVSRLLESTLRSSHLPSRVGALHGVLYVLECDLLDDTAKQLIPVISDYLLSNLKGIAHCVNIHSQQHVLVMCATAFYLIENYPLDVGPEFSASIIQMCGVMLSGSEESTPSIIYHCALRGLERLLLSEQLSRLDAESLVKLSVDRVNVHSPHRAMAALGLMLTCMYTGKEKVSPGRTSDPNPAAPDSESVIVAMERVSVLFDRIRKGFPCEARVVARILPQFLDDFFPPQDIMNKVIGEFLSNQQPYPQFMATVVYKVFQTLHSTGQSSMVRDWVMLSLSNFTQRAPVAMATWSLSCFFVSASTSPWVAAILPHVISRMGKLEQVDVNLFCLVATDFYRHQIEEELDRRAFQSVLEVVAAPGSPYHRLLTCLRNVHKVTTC
Pf apPOL inh – Pf-apPOL inhibitors, biochemical, fluorescence. Recombinant Pf-apPOL, molecular beacon fluorescence, 1.5 h. inhibition, % at 10 µM. 210,000 compounds, 0.25% hits
Active calls of the source: *; i = inactive; · = no result shown. Rule as the data show it: active = inhibition above about 50%; inactive = the rest.

SMILES	mHTT-CaM PPI inh	Pf apPOL inh
OCc1nc2ccccc2n1CCc1ccccc1	0	-3
C[C@@H](c1ccccc1)N1C[C@H](COCc2ccccc2)Oc2cc(N3CC[C@@H](O)C3)ccc2S1(=O)=O	52*	-7
Cc1ccccc1Oc1cc(NC(=O)CCCn2nc(C)c([N+](=O)[O-])c2C)cc([N+](=O)[O-])c1	16	-4
CCCCN(CC)C(=O)CSc1nc2n[nH]c(C)c2c(=N)n1-c1cccc(C)c1	39	-6
COc1cccc(NC(=O)C(=O)c2c(O)[nH]c3ccccc23)c1	7	-6
CCc1cccc(CC)c1NC(=O)C1CCCCC1C(=O)O (configuration not stated)	2	-1
COc1ccccc1CN1COc2ccc3c(c2C1)OC(=Cc1ccncc1)C3=O	100*	-21
CC(C)(CO)NCC(O)Cn1c2ccc(Cl)cc2c2cc(Cl)ccc21 (configuration not stated)	97*	0
COc1cccc(Nc2nc(Cl)ccc2[N+](=O)[O-])c1	71*	-7
COc1cc(C2Oc3ccccc3C3CC(c4ccccc4)=NN32)cc(OC)c1OC (configuration not stated)	-5	·
CN1CCN(C(=O)c2cn3cc(-c4ccc(C(F)(F)F)cc4)ccc3n2)CC1	6	-15
Cc1csc(NC(=O)Cn2nc(-c3ccccc3)ccc2=O)n1	-10	-8
COc1cc(NC(=O)N2CCOc3ccc(C)cc32)cc(OC)c1OC	8	-7
Cc1ccccc1CC(=O)NC1CCc2[nH]c3c(C)cccc3c2C1 (configuration not stated)	29	13
CC(C)(C)c1ccc(C(N)=NOC(=O)CCSc2cccs2)cc1	·	-10
Cc1sc2ccn(Cc3ccc(F)cc3)c(=O)c2c1C(=O)N1CCC(C)CC1	80*	-5
COCCn1cc2c3c(cccc31)CN(C(=O)c1ccc(F)c(Cl)c1)CC2	29	-5
Cc1cc(CN2CCC(CNS(=O)(=O)c3ccc(C)s3)CC2)c(C)o1	4	-4
COc1ccc(OC)c(N2CCN(Cc3cccc(C)c3)C(C)C2=O)c1 (configuration not stated)	62*	1
O=C1C(Br)=C(Br)C(=O)C(Br)=C1Br	81*	7
COC(=O)c1cc(I)c(OC(C)=O)c(I)c1	·	-3
CCC(=O)NCc1nc2c(n1CC)CN(C(=O)c1ccc(Cl)cc1)CC2	-1	-6
COc1ccccc1N1C(=O)CC(SCC(=O)Nc2ccccc2)C1=O (configuration not stated)	-10	-2
CC1(C)CC(=O)C2=C(C1)Nc1nc(-c3ccc(O)cc3)nn1C2c1ccccc1 (configuration not stated)	-9	0
Cc1ccc2nc3c(cc(C(=O)NCCc4ccccc4)c(=N)n3Cc3ccco3)c(=O)n2c1	56*	-1
SMILES	mHTT-CaM PPI inh	Pf apPOL inh
N#Cc1cc2c(nc1SCC(O)CS(=O)(=O)Cc1ccc(Cl)cc1)CCCC2 (configuration not stated)	37	-3
CC(=O)N1CCC2(CC1)N=C(c1ccccc1O)CC(c1ccc(C(C)C)cc1)N2 (configuration not stated)	7	-5
Cc1cc2c(N3CCCC(C(=O)NCCN4CCCCCC4)C3)nccc2s1 (configuration not stated)	100*	-5
COc1cccc(C2CC(c3cccc(Cl)c3)n3ncnc3N2)c1 (configuration not stated)	5	1
CCOc1cccc(/C=C/c2ccc3cccc(O)c3n2)c1OC	48	1
O=C(O)c1ccc2c(c1)C1C=CCC1C(c1cccc([N+](=O)[O-])c1)N2 (configuration not stated)	85*	-2
COc1ccccc1C(NC(C)=O)c1cc([N+](=O)[O-])c2cccnc2c1O (configuration not stated)	100*	-6
O=C(O)CCCC(=O)Nc1nc2nccc(-c3ccccc3)n2n1	82*	-2
COc1ccc(N2CCN(CC(O)COc3ccccc3C(C)(C)C)CC2)cc1 (configuration not stated)	71*	2
O=C(c1ccco1)N1CCCC(c2ccnc(-c3ccccc3)n2)C1 (configuration not stated)	61*	-2
CCN(CC)c1ccc(N=Cc2ccc(O)cc2)cc1	86*	-8
COc1ccc(C2=NOC(C(=O)NCc3ccc(F)cc3)C2)cc1 (configuration not stated)	-4	5
O=C1C(c2ccccn2)=C(O)c2ccccc21	4	1
O=c1cc(CN2CCCCC2)c2cc(Cl)c(O)cc2o1	-2	0
Cc1cccc(-c2nnc(C)c(N3CCC(C)CC3)n2)c1	42	-1
C=CCOc1ccccc1CNc1ccc(C)cc1	54*	0
C(=N\OCc1nc2c3c4c(sc3ncn2n1)CCCC4)/c1ccccc1	i	2
CC(=O)N1CC(C(=O)NCCc2ccccn2)CCC1c1ccc(F)c(C)c1 (configuration not stated)	6	-5
Cc1ccnc(N2CCC(C(=O)NCC3CCN(Cc4cccc(Cl)c4)CC3)CC2)n1	7	4
CC(=O)NC(c1cccs1)c1ccc2cccnc2c1O (configuration not stated)	100*	2
O=C(/C=C/c1ccco1)Nc1c2c(nn1-c1ccc([N+](=O)[O-])cc1)CSC2	98*	-4
O=C(O)Cn1cnc([N+](=O)[O-])n1	-2	·
CCN(CC)C(=O)C1CCCN(Cc2ccc(Cl)cc2)C1 (configuration not stated)	-5	-5
CC(C)c1ccc(CNC(=O)c2nc3cccnc3n(C)c2=O)cc1	62*	0
COc1ccc(C2CC(C(F)(F)F)n3nc(C(=O)N(C)Cc4ccccc4)c(Cl)c3N2)cc1 (configuration not stated)	89*	-4
SMILES	mHTT-CaM PPI inh	Pf apPOL inh
COCCN(CCOC)S(=O)(=O)c1ccc(C(=O)Nc2nnc(-c3ccc(F)cc3)o2)cc1	3	-27
Cn1nc(COc2ccc(F)cc2)c2c1CCN(C(=O)Nc1ccc(F)c(Cl)c1)C2	55*	-2
O=[N+]([O-])c1ccc(S(=O)(=O)Nc2ccc(Br)cc2)cc1	6	-2
COc1cccc(NC2=C(N3CCCC3)C(=O)c3ccccc3C2=O)c1	100*	0
COCC(=O)NC1CCc2[nH]c3c(C)cccc3c2C1 (configuration not stated)	10	-2
C[C@H]1COc2cccc(N3CCN(Cc4ccccc4F)CC3)c2S(=O)(=O)N1	-14	-4
CN(C)/C=C1\N=C(c2ccccc2)c2cc(Cl)ccc2N(C)C1=O	51*	3
COC(=O)CNC(=O)N1CC2CCCN2c2ccccc21 (configuration not stated)	8	0
Cc1cccc(NS(=O)(=O)c2cccc([N+](=O)[O-])c2)c1	6	-4
Cc1ccc(-c2nc(C(=O)N3CCN(C4CCCCC4)CC3)cs2)n1C	70*	-3
COc1cc([N+](=O)[O-])cc2c1OC1(C=C2)N(C)c2ccccc2C1(C)C (configuration not stated)	71*	-14
CC(C)C[C@H]1COc2cc(Br)ccc2S(=O)(=O)N1Cc1cn(Cc2ccc(C(F)(F)F)cc2)nn1	1	4
CCOc1ccc(CN2CCc3nc(N4CCCC4)ncc3C2)cc1	18	7
C=CCc1c(C)c(C#N)c2nc3ccccc3n2c1NCCCN(CC)CC	-6	-74
CC(C)CC1C(=O)N(Cc2cn(Cc3ccco3)nn2)CCS(=O)(=O)N1Cc1ccc(-c2ccc(Cl)cc2)cc1 (configuration not stated)	40	-9
CC12CCC(CC1N)C2 (configuration not stated)	54*	22
